From PubChem
A selection: hits, their analogues and other compounds. The true share with any hit is near 4.3%.
uPA generation: qHTS for Inhibitors of Cell Surface uPA Generation; cell surface uPA generation assay, qHTS; Potency, µM (highest dose often 38.3 µM), inactives show at the top dose activity change, negative = inhibition, usual class: inhibitors; hit rate 0.31% among 330,000; active = well fitted inhibition curve with a large enough effect; inconclusive = small, poorly fitted or top-dose-only effect; inactive = no such curve, though single readings can be large or run the other way; tested in mouse RAW 264.7 cells; also: potency is read from the fitted curve at half-maximal effect; % is scaled to controls: 0 for no effect and ±100 for the full control effect; nearly all actives have a fitted effect of over 55% in size
MCF10A rereplic: A quantitative high throughput screen for small molecules that induce DNA re-replication in MCF 10a normal breast cells; Potency, µM (titrated, usually from 46.1 µM), inactives show at the highest dose activity, positive = re-replication, actives largely listed as activators; MCF 10A DNA re-replication, Hoechst nuclear intensity, 48 h; AID 624296, 2012; hit rate 2.9% among 350,000; also: potency is read from the fitted curve at half-maximal effect; % of control where 0% means no effect; nearly all actives have a fitted effect of over 50% in size
Giardia killer: Small Molecules that selectively kill Giardia lamblia: qHTS; Giardia lamblia trophozoite viability; activity change, % at 7.66 µM, hits read low; hit rate 0.15% among 340,000; AID 540267, 2011; in the data active = activity change below about -80%; inconclusive = between about -30% and that limit;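 also: parasites exposed to compound for two days anaerobically before the ATP read; % is scaled to controls: 0 for no effect and ±100 for the full control effect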
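Trophozoite viability was measured as ATP-dependent luminescence, read 15-30 min after reagent addition. Before that, parasites at 100 cells/well were exposed to compounds for 48 h, anaerobically, at 37 deg C.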
SW480 rereplic: A quantitative high throughput screen for small molecules that induce DNA re-replication in SW480 colon adenocarcinoma cells. SW480 DNA re-replication, Hoechst DNA content imaging, 48 h. Potency, µM (highest dose often 46.1 µM), for inactives: top-dose re-replication activation, most hits filed as activators. hit rate 1.8% among 340,000. AID 624297, 2012; also: potency is read from the fitted curve at half-maximal effect; % of control where 0% means no effect; nearly all actives have a fitted effect of over 55% in size
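Treated cells incubate 48 hr (37 C, 5% CO2), are stained 40 min with Hoechst, and nuclear fluorescence is enumerated; a rise in nuclei with high DNA signal marks re-replication.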
Starred values were filed as active, the others as inactive; ? = inconclusive; / = no result shown; [ ] = another dose, or the depositor's remark. Unless noted, calls follow the shape of the dose curve; as a rule, active = well fitted activation curve with a large enough effect; inconclusive = small, poorly fitted or top-dose-only effect; inactive = no such curve, though single readings can be large or run the other way.

SMILES | uPA generation | MCF10A rereplic | Giardia killer | SW480 rereplic
CCCOc1c(OC)cccc1C1CC(=O)Nc2cc3c(cc21)OCCO3 (centres undefined) | -12% | 5.8µM* | -3 | ?
COc1cc(C2Oc3cc(C4Oc5cc(O)cc(O)c5C(=O)C4O)ccc3OC2CO)ccc1O (centres undefined) | 2% | 26µM* | -11 | 17%
O=C(Nn1c(C2CCCCC2)nc2ccccc2c1=O)c1ccc(Cl)c([N+](=O)[O-])c1 | -7% | 7.3µM* | -12 | 4%
COc1ccc2c(c1)[C@H]1[C@H](CO2)[C@H](c2ccccc2)[C@]2(C)C(=O)Nc3cc(C)ccc3C(=O)N12 | ? | ? | -11 | ?
COc1ccccc1N(CC(=O)Nc1ccc(Br)cc1F)S(=O)(=O)c1cccs1 | 0% | ? | 6 | -45%
CCNS(=O)(=O)c1ccc(NS(=O)(=O)c2cc(C)ccc2C)cc1 | 7% | 7% | 1 | 1%
Cn1c2ccccc2c2cc(/C=N/NC(=O)c3ccc(N)cc3)ccc21 | -7% | ? | -17 | ?
O=[N+]([O-])c1nn(-c2ccccc2)[n+]([O-])c1N1CCN(c2ccccc2)CC1 | 5% | 5% | -81* | -4%
CCC1=Nc2cc(C(=O)NCC3CCCO3)ccc2Sc2ccc(Br)cc21 (centres undefined) | ? | ? | -12 | 10µM*
COC(=O)C(=O)Nc1cccc2cccnc12 | / | / | -1 | /
COc1ccc(NC(C)=O)cc1NS(=O)(=O)c1ccc2c(c1)OCCO2 | -9% | 11% | -10 | ?
Cc1ccc(Nc2nc(Cl)nc3ncn(C)c23)c(C)c1 | 7% | 0% | -4 | ?
O=C(CNC(=S)N(Cc1ccccc1)Cc1ccccc1F)NCc1ccc(Cl)cc1 | -1% | 23µM* | -5 | 17%
O=[N+]([O-])c1ccc2nc(NCCCO)nc(-c3ccccc3)c2c1 | -3% | 15µM* | 12 | 24%
COc1cc(C2Nc3ccccc3C(=O)N2Cc2ccco2)ccc1O (centres undefined) | / | / | 7 | /
CCCCC/C=N/NC(=O)c1[nH]c2ccc([N+](=O)[O-])cc2c1C | -1% | ? | -3 | -8%
O=C(CCSc1ccc(Br)cc1)c1ccc(O)cc1 | 1% | ? | 0 | 1%
COc1ccccc1NS(=O)(=O)c1ccc(C(=O)N2CCCC(C(F)(F)F)C2)cc1 (centres undefined) | -1% | 17% | -2 | -7%
O=S(=O)(NCCc1cn(S(=O)(=O)c2ccccc2)c2ccccc12)c1ccccc1 | / | / | 7 | /
Nc1nnnn1/N=C/C(Br)=C/c1ccccc1 | -2% | 2.6µM* | -1 | 2.8µM*
c1ccc(-n2cnc3cc(NCc4ccccn4)ccc32)cc1 | -21% | 5.8µM* | -3 | 21µM*
O=C1c2cccc3c([N+](=O)[O-])ccc(c23)C(=O)N1Cc1cccnc1 | / | 18µM* | 0 | ?
COc1ccc(C2=NS(=O)(=O)N(C)C(C(=O)Nc3ccc4c(c3)OCO4)=C2)cc1OC | -12% | 0% | 9 | 2%
CC(C)(C)OC(=O)N(Cc1ccccc1)Cc1ccccc1OCc1cccc(NC(=O)c2ccccc2)c1 | -18% | ? | -4 | 0%
CSc1ccc(C2C(C#N)=C(N)Oc3c2ccc(=O)c2c(C)oc(C)c32)cc1 (centres undefined) | -9% | 18µM* | 4 | 10%
SMILES | uPA generation | MCF10A rereplic | Giardia killer | SW480 rereplic
CCn1c(SCc2cccc(F)c2)nnc1-c1ccncc1 | 1% | 1% | 7 | ?
CC(=O)Nc1ccc(S(=O)(=O)N2c3ccc(F)cc3CCC2C)cc1 (centres undefined) | 4.5µM* | ? | 9 | 18µM*
CSc1ccccc1NC(=O)CN(C)C(=O)COc1cccc2cccnc12 | -5% | ? | 13 | 5.8µM*
O=C(NC(=S)Nc1ccccc1O)c1ccc(-c2ccc(Cl)cc2)o1 | -4% | 16µM* | 13 | 14%
COc1ccc(Nc2ccc(S(=O)(=O)N3CCCCCC3)cc2[N+](=O)[O-])cc1 | -5% | -5% | -13 | -145%
COc1ccccc1C1c2ccc3ccccc3c2Oc2ncn(CCN(C)C)c(=N)c21 (centres undefined) | -15% | 9.2µM* | -2 | ?
CN1CCN(c2ccc([N+](=O)[O-])cc2C(=O)c2ccccc2)CC1 | -6% | 2% | 9 | ?
Cc1cccc(NC(=S)N2CCN(S(C)(=O)=O)CC2)c1 | 3% | 0% | 12 | -4%
O=C(CCS(=O)(=O)c1ccc(Cl)cc1)NCCN1C(=O)S/C(=C\c2ccccc2F)C1=O | -3% | 19% | 5 | 3%
CCn1c(C)nnc1SCC(=O)Nc1ccc(C(C)=O)cc1 | 14% | 1% | ? | -4%
O=C(NCCc1ccccc1)C1CCCN(C(=O)Nc2ccc(F)cc2)C1 (centres undefined) | -7% | -27% | -12 | -32%
Cc1ccc(NC2CCCN(C(=O)c3ccnc(Cl)c3)C2)cc1C (centres undefined) | -2% | 1% | -29 | -28%
Cc1ccnc(N/N=C/c2ccco2)n1 | -17% | 2.9µM* | -13 | 16µM*
CC(=O)NC(Nc1nc2c(s1)CCCC2)(C(F)(F)F)C(F)(F)F | 3% | -3% | -6 | 4.1µM*
CC1=C(C)/C(=N\OS(=O)(=O)c2ccccc2)C=CC1=O | -14% | ? | 11 | 10µM*
N#Cc1cc2c(=O)n3ccccc3nc2n(CCCn2ccnc2)c1=N | ? | 9.2µM* | 8 | 15µM*
COC(=O)c1cncn1Cc1ccccc1 | 2% | -2% | 17 | 0%
CCCC[C@H](O)c1ccccc1 | / | 3% | / | 0%
Cc1ccc(S(=O)(=O)N2CCN(C(=O)C3CCCC3)CC2)cc1C | -1% | ? | 10 | 0%
CC1CCN(C(=O)/C(=C/c2ccccc2Cl)c2ccccc2)CC1 | 15% | 16µM* | -26 | -1%
COc1cc(-c2ccc3sc(-c4ccsc4)c(C#CCO)c3c2)cc(OC)c1OC | -12% | 12µM* | 16 | 0%
Clc1ccc(CNc2ncnc3nc[nH]c23)cc1 | / | / | -18 | /
COc1cc(O)c(CC=C(C)C)c(O)c1C(=O)CCc1ccc(O)cc1 | -9% | 6.5µM* | -5 | ?
CN1OC[C@@H]2CN(Cc3cc(Cl)cc(Cl)c3)[C@H](c3cccc(-c4ccccc4)c3)C[C@@H]21 | 4% | -25% | -1 | 6%
COc1cc(CNC(C)c2ccccc2)cc(Br)c1OCc1ccc(F)cc1 (centres undefined) | 4% | ? | -3 | ?
CCOCC(=O)NC1CCc2cc(OC(=O)COCC)c(OC)c(OC)c2-c2ccc(SC)c(=O)cc21 (centres undefined) | -11% | ? | 9 | 0.082µM*
CCOC(=O)N1CCC(NC(=O)c2cc(COc3ccccc3SC)on2)CC1 | -2% | 17% | 49 | 7%
